Screening data from PubChem.
An excerpt weighted towards active compounds, which were near 7.3% of everything screened.
FMDV antiviral = antivirals against foot and mouth disease virus. FMDV antiviral cell-based qHTS. Potency, µM (highest dose often 57.9 µM), hits mostly inhibitors. actives 1.2% (n = 410,000). AID 1159524; calls by dose curve; tested in HEK293T cells; also: read-out not given here; nearly all actives have a fitted effect of over 45% in size
HCV inh = HCV inhibition; Huh7.5.1 HCVcc-Cre infection, luciferase reporter, 44 h; Potency, µM (series often up to 41.8 µM), hits mostly inhibitors; actives 3.4% (n = 340,000); AID 651820
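Antiviral activity was scored by luciferase reporter output from cells infected with HCVcc-Cre (~0.5 moi) in presence of compound, 44 h infection period, cells seeded 1,000/well 4 h prior.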
HCMV inh = human cytomegalovirus inhibition; AID 1259415; activity change, negative = inhibition, % at 57.5 µM; actives 4.5% (n = 410,000); HFF cells, HCMV-luciferase reporter, 72 h; active compounds read low; in the data active = activity change below about -60%; inconclusive = no clear call, values can overlap the other calls; inactive = above about -39%
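HFF cells seeded 16 h at 37C, treated with compounds, infected with luciferase-reporter HCMV at MOI 1 PFU/cell; luciferase read at 72 h post infection, normalized to buffer-only and Salinomycin controls.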
AmpC detergent = inhibitors of E. coli AmpC beta-lactamase with detergent. AmpC hydrolysis of nitrocefin, absorbance 480 nm, 0.01% Triton. P00811. Potency, µM (titrated, usually from 114 µM), usual class: inhibitors. actives 0.041% (n = 370,000). AID 485294; also: nearly all actives have a fitted effect of over 25% in size
Target sequence (P00811 whole entry, looked up): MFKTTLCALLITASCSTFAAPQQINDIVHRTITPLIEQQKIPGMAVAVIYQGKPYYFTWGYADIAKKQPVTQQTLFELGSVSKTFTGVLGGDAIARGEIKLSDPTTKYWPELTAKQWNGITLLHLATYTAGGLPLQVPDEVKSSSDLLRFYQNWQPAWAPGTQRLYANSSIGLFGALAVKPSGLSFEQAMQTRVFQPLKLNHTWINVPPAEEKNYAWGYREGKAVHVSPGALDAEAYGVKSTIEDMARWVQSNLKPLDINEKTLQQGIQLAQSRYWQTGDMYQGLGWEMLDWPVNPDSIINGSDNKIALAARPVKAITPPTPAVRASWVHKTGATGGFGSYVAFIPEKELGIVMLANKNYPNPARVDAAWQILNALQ
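20 mM phosphate pH 7.0 + 0.01% (detergent screen) or 0.0001% Triton X-100; 5.3 nM AmpC reagent; cpd preinc 15 min RT; nitrocefin (800 uM stock) to start; A480 q20 s × 4 min; Activity was normalised to no-enzyme and no-compound control wells.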
AmpC inh no detg = inhibitors of E. coli AmpC beta-lactamase without detergent | actives 0.52% (n = 330,000) | Potency, µM (series often up to 57.1 µM), actives largely listed as inhibitors | P00811 | AID 485341 | AmpC nitrocefin hydrolysis, absorbance 480 nm, 0.0001% Triton; also: nearly all actives have a fitted effect of over 20% in size
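AmpC (5.3 nM in the dispensed reagent) in 20 mM phosphate pH 7.0 with 0.01% (detergent screen) or 0.0001% Triton X-100 was preincubated with compounds for 15 min at room temperature. Nitrocefin was then added from an 800 uM solution, and hydrolysis was followed at 480 nm.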
Each line names hits and unclear results; the compound was inactive in the other large screens. Unless noted, calls follow the shape of the dose curve; as a rule, active = well fitted curve in the direction sought with a large enough effect; inconclusive = small, poorly fitted or top-dose-only effect, or another doubt; inactive = no such curve, though single readings can be large; an effect the other way counts as inactive or inconclusive.

O=C(N[C@H]1CC[C@@]23CCCN2C(=O)CCC[C@H]3[C@H]1Cc1ccccc1)c1ccc(C(F)(F)F)cc1	none (no result: FMDV antiviral, HCV inh, AmpC detergent, AmpC inh no detg)
O=C(COC(=O)c1cc(-c2ccccc2)nc2ccccc12)Nc1ccc2c(c1)OCO2	AmpC inh no detg inconclusive
Cc1ccc(N2N=C(C(=O)O)CCC2=O)cc1Cl	none
Cc1nc2ncnn2c(C)c1CCC(=O)NCCc1ccccc1	none
CCOc1ccc(NC(=O)CN2CCCC2c2cccs2)cc1S(=O)(=O)N1CCCC1 (stereo not drawn)	HCV inh 11µM, HCMV inh -92
COC(=O)N/N=C/c1ccccc1Cl	HCMV inh -75, AmpC detergent inconclusive
CCCCCc1ccc(OCCOCCn2c[n+](C)c3ccccc32)c(CCCCC)c1	FMDV antiviral 25µM, HCV inh 10µM (no result: HCMV inh)
CNc1c(NC(=O)COc2ccc(Cl)cc2)c(=O)oc2ccccc12	none
O=C(c1c[nH]c(C(=O)N2CCN(c3ccccc3F)CC2)c1)c1cccc(Cl)c1Cl	HCV inh 25.1µM
COC(=O)c1cc(COC(=O)c2ccc(OC)c(S(=O)(=O)N3CCCC3)c2)oc1C	HCV inh 16µM, AmpC detergent inconclusive
CCCNC(=O)c1cc2nc(-c3ccc(Br)cc3)cc(C(F)(F)F)n2n1	none (no result: HCV inh, AmpC inh no detg)
CCN1CCN(c2ccc([N+](=O)[O-])c(Sc3nc4ccccc4[nH]3)c2)CC1	HCV inh 22µM
Cc1cc(C(=O)Nc2cccc3c2O[C@H](CN(C)CC2CC2)[C@@H](C)CN([C@H](C)CO)C3=O)n(C)n1	none (no result: AmpC detergent)
CCN(CC)c1ccc(/C=C(\C#N)c2ccccn2)cc1	HCV inh 14µM (no result: HCMV inh)
COc1cccc(NC(=O)CN2CCCN(S(=O)(=O)c3ccc(Br)cc3)CC2)c1	FMDV antiviral inconclusive (no result: HCV inh, AmpC inh no detg)
COc1ccc(NC(=O)CCN2CCN(c3ccc(F)cc3)CC2)cc1	HCMV inh -75.6
C[C@H](CO)N1C[C@H](C)[C@H](CN(C)C(=O)CCC(F)(F)F)OCc2cnnn2CCCC1=O	none (no result: HCV inh, AmpC detergent, AmpC inh no detg)
CCCCCC(=O)Nc1cccc(C2=NOC3(C2)C[C@@H](C(N)=O)N(C(=O)Cc2ccc([N+](=O)[O-])cc2)C3)c1 (stereo partly drawn)	none
Nc1nc(N)nc(-c2cccc(Cl)c2Cl)n1	AmpC detergent inconclusive
Cc1ccc(CNC(=O)c2ccc(N3CCc4ccccc43)c([N+](=O)[O-])c2)cc1	HCV inh 6.3µM, HCMV inh inconclusive
CCOC(=O)N1C(=O)NC(=O)C1c1ccccc1 (stereo not drawn)	none (no result: AmpC detergent, AmpC inh no detg)
O=C(O)C1Nc2c(Cl)cc(Cl)cc2C2C=CCC12 (stereo not drawn)	AmpC detergent inconclusive, AmpC inh no detg 13µM (no result: HCMV inh)
COC(=O)c1c(-n2c(C)cc(C=O)c2C)sc2c1CCCC2	HCMV inh -75.9 (no result: FMDV antiviral)
Cc1nc2ccccc2n1CC(=O)NCc1ccccc1	FMDV antiviral inconclusive, HCMV inh -79
O=C(NCc1ccc(Cl)cc1)C1CCN(c2ncnc3c2nc2n3CCCCC2)CC1	none (no result: HCV inh, AmpC inh no detg)
Cc1ccc(OCCC(=O)OCC(=O)NC(=O)NC2CCCC2)cc1	AmpC inh no detg 35µM
Cc1ccc(NC(=O)/C=C/c2ccc([N+](=O)[O-])s2)c(C)c1	FMDV antiviral 13µM, HCV inh inconclusive, HCMV inh -101
Cc1ccc2nc3c(c(C(=O)O)c2c1)CCC3	AmpC detergent inconclusive (no result: FMDV antiviral)
Cc1ccccc1CC(=O)NCc1cccnc1	none
O=C(OC1Cc2c(O)cc(O)cc2OC1c1cc(O)c(O)c(O)c1-c1c(C2Oc3cc(O)cc(O)c3CC2O)cc(O)c(O)c1O)c1cc(O)c(O)c(O)c1 (stereo not drawn)	none (no result: HCV inh, HCMV inh, AmpC detergent, AmpC inh no detg)
Cc1nc2ncnn2c(C)c1CCC(=O)Oc1ccccc1	HCMV inh -60
COC(=O)c1ccc(C(=O)N(Cc2ccccc2)c2ccccc2)cc1	HCV inh inconclusive
O=C(Nc1cccc(Br)c1)c1ccc(Cl)c(S(=O)(=O)N2CCOCC2)c1	HCV inh 4µM, HCMV inh -98 (no result: FMDV antiviral)
Cc1cccc(N(Cc2ccccc2)C(=O)CCl)c1	FMDV antiviral 13µM, HCV inh 4µM, HCMV inh -116
CCOC(=O)c1cc2c(=O)n3ccccc3nc2n(CC2CCCO2)c1=NC(=O)c1ccc(OC)cc1OC (stereo not drawn)	none (no result: HCV inh, AmpC inh no detg)
CC(=O)c1ccc(OCC(=O)Nc2cccc(C(=O)Nc3c(C)n(C)n(-c4ccccc4)c3=O)c2)cc1	none (no result: AmpC detergent, AmpC inh no detg)
Cc1ccccc1C(=O)N1CCN(c2ccc(NC(=O)c3cccnc3)cc2)CC1	FMDV antiviral inconclusive
CC(=O)N1CCc2c(sc(NC(=O)CCS(=O)(=O)c3ccccc3)c2C(N)=O)C1	HCV inh inconclusive
Cc1cccc(N2CCN(S(=O)(=O)c3ccc(F)c(C(=O)Nc4ccc(C(C)C)cc4)c3)CC2)c1C	none (no result: HCV inh, AmpC inh no detg)
CN(C)c1cc(C(F)(F)F)nc(-c2ccccn2)n1	none
O=C(COc1ccc(Cl)cc1)Nc1ccc(C(=O)NCc2cccnc2)cc1	FMDV antiviral 14µM, HCV inh 13µM (no result: HCMV inh)
O=C(CNC(=O)/C(=C\c1ccc(Br)cc1)NC(=O)c1ccccc1)OCc1ccccc1	none
COc1ccc(NC(=O)Cn2c(C)cc(=O)c3ccccc32)cc1	FMDV antiviral inconclusive, HCV inh 7.1µM, HCMV inh -80
O=C(CSc1nc2nc(-c3cccs3)cc(C(F)(F)F)c2c(=O)[nH]1)Nc1ccc(F)c(F)c1	FMDV antiviral inconclusive, HCV inh inconclusive, HCMV inh -97
CCCOc1ccc(/C=C2\SC(N)=NC2=O)cc1OC	none
Cc1ccc(Cl)cc1NC(=O)c1sc2nc(-c3ccccc3)cn2c1C	HCMV inh -63 (no result: HCV inh, AmpC inh no detg)
Cc1ccnc2c(N3C(=O)C4C5C=CC(C5)C4(C)C3=O)cccc12 (stereo not drawn)	AmpC detergent inconclusive, AmpC inh no detg 7.1µM
Cc1ccc(CN(Cc2ccco2)C(=O)COc2ccc(C)c(C)c2)cc1	none (no result: HCV inh, AmpC inh no detg)
CCc1cccc(CC)c1NC(=S)NCCc1c(C)[nH]c2ccccc12	HCV inh inconclusive, HCMV inh -71
Nc1ccc(C(=O)Nc2cccc3ncccc23)cc1	none
COc1cc(-c2cc(C(=O)Nc3ccc(S(=O)(=O)NCc4ccco4)cc3)c3ccccc3n2)cc(OC)c1OC	FMDV antiviral inconclusive, HCV inh 0.282µM, HCMV inh -63.2
COc1ccc(Nc2nc(NCC3CCCO3)c3ccccc3n2)c(OC)c1 (stereo not drawn)	FMDV antiviral inconclusive, HCV inh 10µM, HCMV inh -91
C=CCSc1nnc(CCc2ccccc2)n1N	none
Cc1c(Nc2ncnc3c2cnn3-c2ccccc2)c(=O)n(-c2ccccc2)n1C	AmpC inh no detg 0.14µM (no result: FMDV antiviral)
CC(C)(C)c1ccc(CN2C3=NCCCN3c3ccccc32)cc1	FMDV antiviral inconclusive, HCV inh 31.6µM, HCMV inh -85.0
COc1cc(CN2CCCC(c3nc(-c4ccncc4)ncc3-c3ccccc3)C2)ccc1O (stereo not drawn)	none (no result: HCV inh, HCMV inh, AmpC detergent, AmpC inh no detg)
COC(=O)C1C(OC(=O)c2ccccc2)CC2CCC1[N+]2(C)C (stereo not drawn)	none (no result: FMDV antiviral, HCV inh, AmpC detergent, AmpC inh no detg)
